Data on 62 molecules can be found in the antibiotic and cytotoxicity screens of Wong et al. (2023).

Screen size: about 39,000 compounds; about 3,300 (8.5%) were called active. The sample holds actives, similar compounds and a random draw of the others, so the mix is not that of the screen.

This experiment has as its system HepG2. Nature of the experiment: cytotoxicity call (relative viability < 0.9). The conditions noted are these: 10 µM.
For the molecule `NC(=NC(=O)N1CCOCC1)c1ccccc1`, the cytotoxicity call is “inactive”.

Take `NS(=O)(=O)c1ccc(F)c([N+](=O)[O-])c1`: the cytotoxicity call is “inactive”.

Take `Cc1noc(C)c1NC(=O)N(C)C[C@@H]1Oc2c(NC(=O)C3CCOCC3)cccc2C(=O)N([C@H](C)CO)C[C@H]1C`: the cytotoxicity call was “inactive”.

For `C[C@@H]1CN([C@H](C)CO)C(=O)Cc2cc(NC(=O)Nc3ccc(F)cc3)ccc2O[C@H]1CN(C)Cc1ccc(C(=O)Nc2ccccc2N)cc1`, the cytotoxicity call is “inactive”.

Take `C[C@@H]1CCCCO[C@@H](CN(C)C(=O)c2ccncc2)[C@@H](C)CN([C@@H](C)CO)C(=O)c2cc(NC(=O)C3CCCCC3)ccc2O1`: the cytotoxicity call is “inactive”.

Consider `Cc1c2oc3c(C)ccc(C(=O)N[C@@H]4C(=O)N[C@@H](C(C)C)C(=O)N5CCC[C@H]5C(=O)N(C)CC(=O)N(C)[C@@H](C(C)C)C(=O)O[C@@H]4C)c3nc-2c(C(=O)N[C@@H]2C(=O)N[C@@H](C(C)C)C(=O)N3CCC[C@H]3C(=O)N(C)CC(=O)N(C)[C@@H](C(C)C)C(=O)O[C@@H]2C)c(N)c1=O`, for which the cytotoxicity call is “active”.

For `Cc1ccc(S(=O)(=O)N(C)C[C@@H]2Oc3ncc(C#Cc4ccccc4)cc3C(=O)N([C@H](C)CO)C[C@@H]2C)cc1`, the cytotoxicity call is “inactive”.

In the case of `CC(=O)O[C@@H]1[C@@H](O[C@@H]2O[C@H](CO)[C@@H](O)[C@H](O)[C@H]2O)[C@@H](O)[C@H](OC[C@H]2O[C@@H](Oc3c(-c4ccc(O)c(O)c4)oc4cc(O)cc(O)c4c3=O)[C@H](O)[C@@H](O)[C@H]2O)O[C@H]1C`, the cytotoxicity call was “active”.

`COC(=O)CCc1ccc(OC)cc1O`: the cytotoxicity call was “inactive”.

With `C[C@@H]1CCCCO[C@H](CN(C)Cc2ccc(C(F)(F)F)cc2)[C@H](C)CN([C@H](C)CO)C(=O)c2cc(NC(=O)c3ccncc3)ccc2O1`, the cytotoxicity call is “inactive”.

As to `CC1(C)CC[C@]2(C(=O)O[C@@H]3O[C@H](CO[C@@H]4O[C@H](CO)[C@@H](O)[C@H](O)[C@H]4O)[C@@H](O)[C@H](O)[C@H]3O)CC[C@]3(C)C(=CC[C@H]4[C@@]5(C)CC[C@H](O[C@@H]6OC[C@H](O)[C@H](O)[C@H]6O)C(C)(C)[C@@H]5CC[C@]43C)[C@@H]2C1`, the cytotoxicity call was “inactive”.

As for `CN(CP(=O)(O)CN1CCOCC1)S(C)(=O)=O`, the cytotoxicity call was “inactive”.

As for `C[C@@H]1CN([C@@H](C)CO)C(=O)Cc2cc(NC(=O)Nc3cccc4ccccc34)ccc2O[C@@H]1CN(C)Cc1ccc(Cl)c(Cl)c1`, the cytotoxicity call was “active”.

Take `COc1ccc(S(=O)(=O)N2C[C@@H](O)COC[C@H]3O[C@@H](CC(=O)NCCCN4CCOCC4)CC[C@@H]32)cc1`: the cytotoxicity call was “inactive”.

Take `CCOC(=O)c1c(C)cc(OC)cc1O`: the cytotoxicity call was “active”.

Consider `C[C@H](CO)N1C[C@H](C)[C@@H](CN(C)Cc2ccc(Cl)c(Cl)c2)OCCCC[C@H](C)Oc2ccc(N(C)C)cc2C1=O`, for which the cytotoxicity call is “inactive”.

As to `C[C@@H]1CN([C@H](C)CO)C(=O)c2cc(NS(=O)(=O)c3ccc(F)cc3)ccc2O[C@@H]1CN(C)S(=O)(=O)c1cccs1`, the cytotoxicity call is “inactive”.

In the case of `CN(C)CCCN1c2ccccc2CCc2ccc(Cl)cc21.Cl`, the cytotoxicity call is “inactive”.

Turning to `CCCC#Cc1ccc2c(c1)O[C@H](CN(C)S(=O)(=O)c1cccc(F)c1)[C@@H](C)CN([C@H](C)CO)S2(=O)=O`, the cytotoxicity call is “inactive”.

For `Cc1noc(C)c1S(=O)(=O)Nc1ccc2c(c1)C(=O)N([C@@H](C)CO)C[C@@H](C)[C@@H](CN(C)C)OCCCC[C@H](C)O2`, the cytotoxicity call was “inactive”.

For the molecule `COc1ccc(S(=O)(=O)N(C)C[C@H]2Oc3c(NC(=O)Nc4cccc5ccccc45)cccc3C(=O)N([C@@H](C)CO)C[C@H]2C)cc1`, the cytotoxicity call was “inactive”.

For the molecule `CN1C(=O)c2cc(NS(=O)(=O)c3ccc(F)cc3)ccc2OC[C@@H]2O[C@@H](CC(=O)NCC(F)(F)F)CC[C@H]21`, the cytotoxicity call was “inactive”.

As to `Cc1ccc(S(=O)(=O)Nc2ccc3c(c2)C(=O)N([C@H](C)CO)C[C@H](C)[C@H](CN(C)C(=O)CCC(F)(F)F)OCCCC[C@@H](C)O3)cc1`, the cytotoxicity call is “inactive”.

As for `C[C@H](CO)N1C[C@H](C)[C@H](CN(C)Cc2ccc(Cl)c(Cl)c2)OCCCC[C@H](C)Oc2ccc(NS(=O)(=O)c3ccc(F)cc3)cc2C1=O`, the cytotoxicity call is “inactive”.

With `CC(C)C(=O)O`, the cytotoxicity call was “inactive”.

Take `Cc1nc(COP(=O)(O)O)cc2c1[O][Mn][O]c1c(cc(COP(=O)(O)O)nc1C)CN(CC(=O)O)CCN(CC(=O)O)C2`: the cytotoxicity call was “inactive”.

Turning to `C[C@H](CO)N1C[C@H](C)[C@@H](CN(C)C(=O)Nc2ccc(C(F)(F)F)cc2)OCCCC[C@H](C)Oc2ccc(NC(=O)CCC(F)(F)F)cc2C1=O`, the cytotoxicity call is “active”.

For `COc1ccc(NC(=O)Nc2ccc3c(c2)C(=O)N([C@@H](C)CO)C[C@@H](C)[C@H](CN(C)S(=O)(=O)c2ccc(C)cc2)OCCCC[C@H](C)O3)cc1`, the cytotoxicity call was “inactive”.

Turning to `CCC1(O)C(=O)OCc2c1cc1n(c2=O)Cc2cc3c(CN(C)C)c(O)ccc3nc2-1.Cl` (configuration not stated), the cytotoxicity call is “active”.

Turning to `COc1cc2c(NC3CCN(C(C)C)CC3)nc(N3CCC(F)(F)CC3)nc2cc1OCCCN1CCCC1`, the cytotoxicity call was “active”.

Take `Cc1ccc(S(=O)(=O)Nc2ccc3c(c2)CC(=O)N([C@H](C)CO)C[C@H](C)[C@@H](CN(C)S(=O)(=O)c2c(C)noc2C)O3)cc1`: the cytotoxicity call was “inactive”.

Consider `C/C=C/c1cccc(-c2nc(C(=O)NCc3cccc(OC)c3)cc3c2[C@@H](CCO)N([S@](=O)C(C)(C)C)C3)c1`, for which the cytotoxicity call is “inactive”.

As for `C[C@@H]1CN([C@H](C)CO)C(=O)Cc2cc(NC(=O)Nc3ccc(C(F)(F)F)cc3)ccc2O[C@H]1CN(C)Cc1ccc(C(=O)Nc2ccccc2N)cc1`, the cytotoxicity call was “inactive”.

Regarding `C[C@@H]1CCCCO[C@H](CN(C)Cc2ccccc2)[C@@H](C)CN([C@H](C)CO)C(=O)c2cc(NC(=O)Nc3ccc(F)cc3)ccc2O1`, the cytotoxicity call is “inactive”.

For `C[C@H](CO)N1C[C@H](C)[C@H](CN(C)C(=O)Nc2ccc3c(c2)OCO3)OCCCC[C@H](C)Oc2ccc(NC(=O)c3ccncc3)cc2C1=O`, the cytotoxicity call was “inactive”.

Regarding `C[C@H](CO)N1C[C@H](C)[C@@H](CN(C)C(=O)c2cnccn2)Oc2ncc(/C=C/c3ccccc3)cc2C1=O`, the cytotoxicity call is “inactive”.

Consider `C[C@@H]1CN([C@@H](C)CO)C(=O)c2cc(Br)cnc2O[C@@H]1CN(C)C(=O)CN1CCOCC1`, for which the cytotoxicity call is “inactive”.

As to `COc1ccccc1[C@@H](NC(=O)C1CCN(Cc2ccc(Oc3ccccc3)cc2)CC1)c1ccccn1`, the cytotoxicity call was “inactive”.

Turning to `COc1ccc(S(=O)(=O)N(C)C[C@H]2Oc3c(NC(=O)c4cnccn4)cccc3C(=O)N([C@H](C)CO)C[C@H]2C)cc1`, the cytotoxicity call is “inactive”.

On to `C[C@@H]1CN([C@H](C)CO)S(=O)(=O)c2ccc(-c3cncnc3)cc2O[C@@H]1CN(C)C(=O)CN(C)C`, for which the cytotoxicity call is “inactive”.

Consider `COc1cc2nc(N3CCN(C(=O)c4ccco4)CC3)nc(N)c2cc1OC.Cl`, for which the cytotoxicity call was “active”.

As for `C[C@H](CO)N1C[C@H](C)[C@@H](CN(C)CC2CCCCC2)Oc2c(NC(=O)Nc3ccc(C(F)(F)F)cc3)cccc2C1=O`, the cytotoxicity call is “inactive”.

On to `C[C@H](CO)N1C[C@H](C)[C@@H](CN(C)S(=O)(=O)c2cccs2)Oc2ccc(NC(=O)Cc3ccccc3)cc2C1=O`, for which the cytotoxicity call was “inactive”.

With `O=C(O[C@@H]1O[C@H]2COC(=O)c3cc(O)c(O)c(O)c3-c3c(cc(O)c(O)c3O)C(=O)O[C@@H]([C@H]1O)[C@@H]2OC(=O)c1cc(O)c(O)c(O)c1-c1c(C(=O)O)cc(O)c(O)c1O)c1cc(O)c(O)c(O)c1`, the cytotoxicity call is “active”.

On to `C[C@@H]1CCCCO[C@@H](CN(C)C(=O)Nc2cccc3ccccc23)[C@H](C)CN([C@@H](C)CO)C(=O)c2cc(NS(=O)(=O)c3ccc(F)cc3)ccc2O1`, for which the cytotoxicity call is “inactive”.

With `C[C@@H]1CCCCO[C@@H](CN(C)C(=O)Nc2ccc(C(F)(F)F)cc2)[C@@H](C)CN([C@H](C)CO)C(=O)c2cc(NC(=O)c3ccncc3)ccc2O1`, the cytotoxicity call was “inactive”.

`C[C@H](CO)N1C[C@H](C)[C@H](CN(C)C(=O)Nc2ccc(C(F)(F)F)cc2)Oc2c(NC(=O)c3ccc(-c4nccs4)cc3)cccc2C1=O`: the cytotoxicity call was “inactive”.

For `C[C@@H]1CCCCO[C@@H](CN(C)S(=O)(=O)c2cccs2)[C@@H](C)CN([C@@H](C)CO)C(=O)c2cc(NC(=O)NC3CCCCC3)ccc2O1`, the cytotoxicity call was “inactive”.

With `CCCCN1CNC(=S)NC1`, the cytotoxicity call is “active”.

As to `Cc1ccc(S(=O)(=O)Nc2ccc3c(c2)CC(=O)N([C@H](C)CO)C[C@@H](C)[C@@H](CN(C)Cc2ccc(C(F)(F)F)cc2)O3)cc1`, the cytotoxicity call was “active”.

As to `C[C@@H]1CCCCO[C@@H](CN(C)Cc2ccc3c(c2)OCO3)[C@@H](C)CN([C@@H](C)CO)C(=O)c2cc(NC(=O)Nc3ccc(C(F)(F)F)cc3)ccc2O1`, the cytotoxicity call was “active”.

In the case of `COc1ccccc1C#Cc1ccc2c(c1)O[C@H](CN(C)Cc1cccnc1)[C@@H](C)CN([C@@H](C)CO)S2(=O)=O`, the cytotoxicity call was “inactive”.

Turning to `Cc1ccc(S(=O)(=O)N[C@@H](Cc2ccccc2)C(=O)NCCn2cc(CCC(=O)NO)nn2)cc1`, the cytotoxicity call was “active”.

`C[C@H]1CN([C@@H](C)CO)C(=O)Cc2cc(NC(=O)Nc3ccc(C(F)(F)F)cc3)ccc2O[C@H]1CN(C)C(=O)Nc1ccc2c(c1)OCO2`: the cytotoxicity call was “inactive”.

Regarding `C[C@H]1CCCCO[C@@H](CN(C)CC2CCCCC2)[C@@H](C)CN([C@@H](C)CO)C(=O)c2cc(NC(=O)Nc3ccc(F)cc3)ccc2O1`, the cytotoxicity call is “active”.

On to `CCC(=O)Nc1ccc2c(c1)OC[C@@H](C)N(S(=O)(=O)c1cn(C)cn1)C[C@@H](C)[C@H](OC)CN(C)C2=O`, for which the cytotoxicity call is “inactive”.

Regarding `COc1ccc(S(=O)(=O)Nc2ccc3c(c2)C(=O)N([C@@H](C)CO)C[C@H](C)[C@@H](CN(C)S(=O)(=O)c2cn(C)cn2)O3)cc1`, the cytotoxicity call was “inactive”.

With `Cc1cc(C(=O)Nc2cccc3c2O[C@@H](CN(C)S(=O)(=O)c2cccs2)[C@@H](C)CN([C@@H](C)CO)C3=O)n(C)n1`, the cytotoxicity call was “inactive”.

In the case of `Cc1noc(C)c1NC(=O)N(C)C[C@H]1OCCCC[C@H](C)Oc2ccc(NC(=O)C3CCCCC3)cc2C(=O)N([C@H](C)CO)C[C@@H]1C`, the cytotoxicity call is “inactive”.

With `Cc1noc(C)c1NC(=O)N(C)C[C@H]1Oc2c(NC(=O)C3CC3)cccc2C(=O)N([C@H](C)CO)C[C@H]1C`, the cytotoxicity call is “inactive”.

For the molecule `C[C@@H]1CCCCO[C@H](CN(C)S(=O)(=O)c2ccc(Cl)cc2)[C@@H](C)CN([C@H](C)CO)C(=O)c2cc(NS(=O)(=O)c3ccccc3)ccc2O1`, the cytotoxicity call was “inactive”.

For `C[C@H]1CCCCO[C@H](CN(C)Cc2ccncc2)[C@@H](C)CN([C@@H](C)CO)C(=O)c2cc(NC(=O)NC3CCCCC3)ccc2O1`, the cytotoxicity call was “inactive”.
